Compound activity (PubChem BioAssay)
Measles CPE: protection of cells from measles virus | Measles virus-infected cells, CPE protection, absorbance | protection (pct of control), % at 4 µM | 1.5% of 140,000 active; in the data active = protection mostly above about 24%, no sharp cut-off; inactive = mostly below about 26%
PostGolgi ctrl: yeast control strain growth, post-Golgi counter-screen. 5% of 98,000 active. efflux-deficient yeast background strain, growth absorbance A615, 16 h. inhibition, % at 10 µM. AID 738
PostGolgi yeast: growth inhibition of a yeast mutant, post-Golgi transport screen; post-Golgi transport phenotypic cell assay; inhibition, % at 10 µM; 0.9% of 98,000 active; AID 739;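 also: yeast cells grown in 1536-well plates; yeast grown about 18 h at 30C before absorbance read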
MT1-MMP txn act: activates MT1-MMP transcription; activation factor at 10 µM; AID 750; HT1080 MT1-MMP promoter luciferase reporter, luminescence, overnight; active compounds read high; 0.16% of 86,000 active;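 active = activation factor of at least 2 for MT1-MMP transcription at 10 µM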
An asterisk follows results filed as active. Rows were chosen to be rich in hits. Some 5.3% of all compounds tested hit in one or more screens of this group. Rule as the data show it, unless noted: active = inhibition above about 30%; inactive = the rest.

CCCN(CC1CC1)C(=O)CSc1ncnc2sc(C)c(C)c12 was read as Measles CPE 10, PostGolgi ctrl 37*, PostGolgi yeast -6 and MT1-MMP txn act 1.2.
`Cn1c(=O)c2c(nc(NCc3ccco3)n2CC(O)COc2ccccc2)n(C)c1=O` (configuration not stated) gave Measles CPE 21, PostGolgi ctrl 40*, PostGolgi yeast -1 and MT1-MMP txn act 1.2.
COC(=O)c1ccc(C(NC(=O)OCc2ccccc2)/C(F)=C/[C@@H](C)C(=O)NCc2cccnc2)cc1 (some centres not stated) was read as MT1-MMP txn act 1.2.
CCOC(=O)c1nn(-c2ccccc2)c(C#N)c1NC(=O)c1nn(CC)cc1Br was read as Measles CPE 6, PostGolgi ctrl 44*, PostGolgi yeast 19 and MT1-MMP txn act 1.1.
Cn1nnnc1SCC(=O)Nc1cc(C(=O)O)cc(C(=O)O)c1 was read as Measles CPE 12, PostGolgi ctrl 0 and PostGolgi yeast 20.
`COc1ccc(CNC(=O)COC(=O)C2=COCCO2)cc1` gave Measles CPE 3, PostGolgi ctrl 10, PostGolgi yeast 37* and MT1-MMP txn act 1.2.
`CCOc1ccc2nc(NC(=O)CSc3nc4c(c(=O)n(C)c(=O)n4C)n3C(C)C)sc2c1` gave Measles CPE 2, PostGolgi ctrl 19, PostGolgi yeast -3 and MT1-MMP txn act 1.
Screening CCCC(=O)O[C@H]1C[C@@H](C)N(C(=O)c2ccccc2)c2ccc(C)cc21 returned Measles CPE 5, PostGolgi ctrl 39*, PostGolgi yeast -2 and MT1-MMP txn act 1.2.
`O=C(CN1CCCC1)N1c2ccccc2Sc2ccc(C(F)(F)F)cc21` gave Measles CPE 3 and MT1-MMP txn act 0.9.
For Cc1c(C(=O)NCc2ccccc2)oc2ccc(S(=O)(=O)N3CCCC3)cc12 the results were Measles CPE 11, PostGolgi ctrl 7, PostGolgi yeast -6 and MT1-MMP txn act 1.1.
COc1ccccc1N1CCN(C(=O)Cc2cccs2)CC1 was read as Measles CPE 4, PostGolgi ctrl 38*, PostGolgi yeast -1 and MT1-MMP txn act 1.1.
Screening Cc1ccc(O)c(N=CC2=C(O)c3ccccc3C2=O)c1 returned Measles CPE 14, PostGolgi ctrl 32*, PostGolgi yeast 1 and MT1-MMP txn act 1.8.
Cc1c(C(=O)NCc2cccnc2)oc2ccc(S(=O)(=O)N3CCCCC3)cc12 was read as Measles CPE 12, PostGolgi ctrl 0, PostGolgi yeast 0 and MT1-MMP txn act 1.
For COc1cc(CC(NC(C)=O)C(=O)NC2CCN(c3c(Cc4ccccc4)c(C)nc4ncnn34)CC2)cc(OC)c1 (configuration not stated) the results were Measles CPE 2.
For O=C1CN(C(=O)CSc2nc(-c3ccc(Cl)cc3)cs2)c2ccccc2N1 the results were Measles CPE 16.
For COc1ccc(OC)c(NC(=O)COC(=O)CSc2ccc(Cl)cc2)c1 the results were Measles CPE 18*.
CC(C)(C)C(=O)C(Oc1cccc2nonc12)n1cncn1 (configuration not stated) was read as Measles CPE 6, PostGolgi ctrl 17, PostGolgi yeast 46* and MT1-MMP txn act 1.3.
`Cn1c(C(=O)N2CCCCCC2)cc2c(=O)n(C)c3ccccc3c21` gave Measles CPE 11, PostGolgi ctrl 9, PostGolgi yeast -7 and MT1-MMP txn act 1.1.
O=C(c1ncc[nH]1)c1ccccc1C(=O)N1CCOCC1 was read as Measles CPE 22, PostGolgi ctrl 33*, PostGolgi yeast -1 and MT1-MMP txn act 1.
`CCc1ccc(N(C(=O)c2csnn2)C(C(=O)NCc2ccccc2)c2ccco2)cc1` (configuration not stated) gave Measles CPE 35*, PostGolgi ctrl -1, PostGolgi yeast 6 and MT1-MMP txn act 1.1.
O=c1cc(NC2CCCCC2)c2ccccc2o1 was read as Measles CPE 20*, PostGolgi ctrl 9, PostGolgi yeast -2 and MT1-MMP txn act 1.1.
`O=S1(=O)C=C(Oc2ccc(F)cc2)c2ccccc21` gave Measles CPE 38, PostGolgi ctrl -9, PostGolgi yeast 5 and MT1-MMP txn act 1.2.
`CC(C)C(=O)NC(c1ccco1)c1ccc2cccnc2c1O` (configuration not stated) gave Measles CPE 6, PostGolgi ctrl 32* and PostGolgi yeast 2.
For COc1ccc(/C=N/NC(N)=S)cc1OC(=O)c1cccc2ccccc12 the results were Measles CPE 2, PostGolgi ctrl 65* and PostGolgi yeast -17.
For Cn1c(=O)c2c(nc(N3CCN(c4ccccn4)CC3)n2Cc2ccccc2Cl)n(C)c1=O the results were Measles CPE 5, PostGolgi ctrl 33* and PostGolgi yeast -1.
Screening COc1ccc2nc(SCC(=O)Nc3ccccc3C)[nH]c2c1 returned Measles CPE 12, PostGolgi ctrl 3, PostGolgi yeast -4 and MT1-MMP txn act 1.3.
For COc1cc(NC(=O)c2ccco2)c(C(=O)OCC(=O)c2c[nH]c3ccccc23)cc1OC the results were Measles CPE 0.
Clc1cccc2sc(N3CCOCC3)nc12 was read as MT1-MMP txn act 2.1*.
Screening CCOC(=O)Cc1csc(NC(=O)CSc2cc(Cl)ccc2Cl)n1 returned Measles CPE 29*.
Screening CCCCN(CC)c1nc(-c2ccncc2)nc2ccccc12 returned Measles CPE 5, PostGolgi ctrl 63*, PostGolgi yeast 5 and MT1-MMP txn act 1.1.
Cc1ccc(NC(=O)N(Cc2cccs2)Cc2cc3cc4c(cc3[nH]c2=O)OCO4)cc1 was read as Measles CPE 4.
`C[C@@]1(C(NC(=O)c2ccccc2)c2ccc(-c3ccccc3)cc2)C[C@H]1C1CCCCC1` (some centres not stated) gave MT1-MMP txn act 1.1.
`Cc1cc(C)nc(N2CCCC(C(=O)Nc3cc(F)ccc3C)C2)n1` (configuration not stated) gave Measles CPE 16, PostGolgi ctrl 30*, PostGolgi yeast 3 and MT1-MMP txn act 1.1.
Screening O=C(COC(=O)C1CC1)NCc1ccccc1Cl returned Measles CPE 14, PostGolgi ctrl 11 and PostGolgi yeast 0.
Screening O=C1c2ccccc2CCCC12N=NCC2c1cccc2ccccc12 (configuration not stated) returned Measles CPE 6, PostGolgi ctrl 33* and PostGolgi yeast 6.
CCC(Sc1nnnn1-c1ccccc1)C(=O)Nc1nc2ccccc2s1 (configuration not stated) was read as Measles CPE 23, PostGolgi ctrl 44*, PostGolgi yeast 9 and MT1-MMP txn act 1.3.
For O=C(Nc1ccc(S(=O)(=O)N2CCN(Cc3ccccc3)CC2)cc1)c1cnccn1 the results were Measles CPE 7, PostGolgi ctrl 1, PostGolgi yeast 0 and MT1-MMP txn act 1.1.
CCOC(=O)Cc1csc(NC(=O)CCCCCN2C(=O)c3ccccc3C2=O)n1 was read as Measles CPE 10, PostGolgi ctrl 13, PostGolgi yeast 2 and MT1-MMP txn act 1.
